V-ATPase pHluor = yeast V-ATPase proton transport regulation by pHLuorin. S. cerevisiae, pHLuorin cytosolic pH fluorescence. response, % at 10 µM. 350,000 compounds, 0.37% hits. AID 504577; in the data active = response mostly above about 7.3%, no sharp cut-off; inactive = mostly below about 5.4%; note: actives read high
NPR1 activator = GC-A (human) enzyme activation; HEK293 GC-A cells, cGMP TR-FRET, EC30 ANP; 0% at EC30 ANP, 100% saturating ANP; 370,000 compounds, 0.14% hits; P16066; activation, % at 10 µM; in the data active = activation above about 40%
PG9 Ab binder = binds the HIV-1 gp120 antibody PG9; TR-FRET gp120-PG9 antibody binding; inhibition, % at 6.7 µM; 360,000 compounds, 0.43% hits; AID 624416; in the data active = inhibition above about 8.5%
GC-B act = GC-B (human) receptor activation; HEK293-GC-B cells, CNP EC30, cGMP TR-FRET; 0% at EC30 CNP, 100% saturating CNP; activation, % at 10 µM; 370,000 compounds, 0.11% hits;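 active = activation at 10 µM reaching about 35% in either raw or pattern-adjusted values, limit read from the data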
Rev-erbA mod = Rev-erb alpha (human) modulation | P20393 | Rev-erbα–FITC-DNA binding, fluorescence polarization, 90 min | activity, % at 10 µM | 370,000 compounds, 0.79% hits | AID 1259318;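 active = activity above about 14%, limit read from the data; passing the limit was not always enough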
Target sequence (P20393 whole entry, looked up): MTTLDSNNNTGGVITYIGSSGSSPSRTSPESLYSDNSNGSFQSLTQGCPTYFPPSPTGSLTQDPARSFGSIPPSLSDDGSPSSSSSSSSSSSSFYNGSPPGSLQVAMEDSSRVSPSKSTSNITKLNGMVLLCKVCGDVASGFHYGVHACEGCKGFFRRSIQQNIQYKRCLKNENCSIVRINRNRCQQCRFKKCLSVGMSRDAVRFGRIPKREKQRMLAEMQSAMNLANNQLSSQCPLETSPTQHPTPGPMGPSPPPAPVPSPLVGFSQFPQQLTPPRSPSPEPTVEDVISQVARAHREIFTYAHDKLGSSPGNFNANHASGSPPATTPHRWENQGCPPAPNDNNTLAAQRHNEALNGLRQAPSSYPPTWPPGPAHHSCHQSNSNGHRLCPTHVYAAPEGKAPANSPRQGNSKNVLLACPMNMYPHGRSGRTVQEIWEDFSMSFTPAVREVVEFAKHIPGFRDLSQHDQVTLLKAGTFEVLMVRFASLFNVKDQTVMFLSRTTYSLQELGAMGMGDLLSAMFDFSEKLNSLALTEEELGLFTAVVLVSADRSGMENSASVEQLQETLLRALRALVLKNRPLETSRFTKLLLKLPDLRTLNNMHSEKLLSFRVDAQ
Large screens that a line does not name were inactive. The list is not random: actives were taken first. Their share in the collection is about 1.6%.

C[C@H](O)[C@@H]1CN2CCc3c([nH]c4c(-c5ccc6c(c5)OCO6)cccc34)[C@@H]2C[C@@H]1N(C)C(=O)Nc1ccccc1	none (no result: V-ATPase pHluor, PG9 Ab binder)
N#Cc1cc2c(nc1SCc1cccnc1)CCC2	none
O=C(N/N=C/c1ccc(-c2ccc([N+](=O)[O-])cc2)o1)C(O)c1ccccc1 (stereo unspecified)	NPR1 activator 41.8, GC-B act 40.5
Cc1cc(NC(=O)COc2ccc3ccccc3c2Br)no1	PG9 Ab binder 10.0
O=C(Cc1c(Cl)cccc1Cl)OCC(=O)N1CCc2ccccc2C1	none
CC1=C(C)/C(=N\OS(=O)(=O)c2ccc(C)cc2)C=CC1=O	V-ATPase pHluor 10.1
CCOC(=O)[C@@]12CCCC3=C1N(CCC3)C(=O)[C@H]2CC(=O)NCCCOC	none (no result: V-ATPase pHluor, PG9 Ab binder)
Cc1ccccc1OC(C)C(=O)Nc1ccc(S(=O)(=O)N2CCCC2)cc1 (stereo unspecified)	none
COC(=O)[C@]12C[C@H](CC(=O)N3CCCCC3)C(=O)N(Cc3cccc4ccccc34)C1=C[C@H](C(C)(C)C)O[C@@H]2C	none (no result: V-ATPase pHluor, PG9 Ab binder)
N[C@H](Cc1ccccc1)C(=O)O	none (no result: V-ATPase pHluor, NPR1 activator, PG9 Ab binder, GC-B act)
CCOC(=O)CCCSc1nc(-c2ccc3c(c2)OCO3)cc(C(F)(F)F)c1C#N	NPR1 activator 51
COc1ccc(CNC(=O)c2cccc(NC3=NC4CS(=O)(=O)CC4S3)c2)cc1 (stereo unspecified)	V-ATPase pHluor 19
CN1CC(=O)N2[C@H](c3ccc4c(c3)OCO4)c3[nH]c4ccccc4c3C[C@@H]2C1=O	NPR1 activator 49, GC-B act 57
Cc1csc(CNc2ncnc3ccc(-c4ccoc4)cc23)c1	GC-B act 37
CC(C)c1ccc(NC(=O)C2CCCCC2C(=O)O)cc1 (stereo unspecified)	V-ATPase pHluor 14.1
N#Cc1c(N)[nH]c2ccc(Sc3ccccc3)cc12	NPR1 activator 59.4, GC-B act 44.0
CC(C)C[C@H](NC1(C(=O)NC2CCCCC2)CCCCC1)C(=O)NCCc1c[nH]c2ccccc12	none (no result: V-ATPase pHluor, PG9 Ab binder)
Cc1ccc(NC(=O)NC(=O)CSc2nnc(-c3ccc(Cl)cc3Cl)n2N)c(C)c1	V-ATPase pHluor 14
O=C1c2ccccc2C(=O)N1OS(=O)(=O)c1ccc(F)cc1	NPR1 activator 42
O=C(CSc1nc(-c2ccccc2)nc2ccccc12)Nc1nccs1	PG9 Ab binder 29
CN(C(=O)CSc1nnc(-c2ccc(F)cc2)n1C)C1CCS(=O)(=O)C1 (stereo unspecified)	V-ATPase pHluor 10
CC(C)Cc1nc2oc3c(N4CCN(CCO)CC4)ncnc3c2c2c1CCCC2	none
COc1cc(/C(C)=N/NC(=S)NC(C)C)cc(OC)c1OC	GC-B act 38.8
CCOC(=O)Cn1ccc(NC(=O)c2ccc(F)cc2)n1	NPR1 activator 49.6
CC(=O)O[C@H]1CC2CCC3C(CC[C@@]4(C)C3C[C@H]([N+]3(C)CCCCC3)[C@@H]4OC(C)=O)[C@@]2(C)C[C@@H]1[N+]1(C)CCCCC1 (stereo partly specified)	none (no result: V-ATPase pHluor, NPR1 activator, PG9 Ab binder, GC-B act)
CCOC(=O)Cn1ccc(NC(=O)COc2ccc(F)cc2F)n1	NPR1 activator 41.0
O=C(c1cc(-c2ccccc2)on1)N1CCC(Oc2cccnc2)CC1	none (no result: V-ATPase pHluor, PG9 Ab binder)
O=C(OC1CCOC1=O)C1CCN(S(=O)(=O)c2ccc(Cl)c(C(F)(F)F)c2)CC1 (stereo unspecified)	GC-B act 51.4
O=C(O)c1cc(O)c2c(c1)[C@@H]([C@H]1c3cc(C(=O)O)cc(O)c3C(=O)c3c(O[C@H]4O[C@H](CO)[C@@H](O)[C@H](O)[C@H]4O)cccc31)c1cccc(O[C@H]3O[C@H](CO)[C@@H](O)[C@H](O)[C@H]3O)c1C2=O	none (no result: V-ATPase pHluor, NPR1 activator, PG9 Ab binder, GC-B act)
COc1ccc(-c2csc3ncnc(N4CCN(S(=O)(=O)c5cccc(C(F)(F)F)c5)CC4)c23)cc1	none
Cc1cc(NCCCCCCCNc2cc(C)nc3cc([N+](=O)[O-])ccc23)c2ccc([N+](=O)[O-])cc2n1	PG9 Ab binder 13.0
COc1ccc(C(C(=O)NC(C)(C)C)n2c(-c3ccc(=O)[nH]c3)nc3ccccc32)cc1 (stereo unspecified)	NPR1 activator 45.3, GC-B act 45.4 (no result: V-ATPase pHluor)
CN1/C(=C\C=N\O)C(C)(C)c2ccccc21	none
COc1ccc(NS(=O)(=O)c2ccc3c(c2)CCC(=O)N3)c(OC)c1	V-ATPase pHluor 19 (no result: PG9 Ab binder)
Cc1ccc(C)c(N(C)C(=O)c2cc3c(=O)[nH]c4ccc(C)cc4c3s2)c1	GC-B act 37.2
O=c1[nH]c2ccc(Cl)cc2c(-c2ccccc2)c1N1CCN(CCO)CC1	none
CCn1c(=O)c([N+](=O)[O-])c(Cl)c2ccccc21	V-ATPase pHluor 20 (no result: NPR1 activator, PG9 Ab binder, GC-B act, Rev-erbA mod)
O=C(O)[C@@H]1CCCN1C(=O)c1ccccc1N1C(=O)[C@@H]2Cc3c([nH]c4ccccc34)C(c3cccc(Cl)c3)N2C1=O (stereo partly specified)	none
N#Cc1cc2c(nc1SCC(=O)Nc1nccs1)CCCCC2	PG9 Ab binder 37
COc1cc(C2NCC(c3ccc(Cl)cc3Cl)c3c2[nH]c2ccccc32)cc(OC)c1OC (stereo unspecified)	NPR1 activator 86
CSc1nc(C)c2c(n1)N(c1ccc(F)cc1)CC2	PG9 Ab binder 10.3
CCCC[C@H]1C2CC(OC(=O)Nc3cccc(Br)c3)C(C2)[C@H]2CCCCN21 (stereo partly specified)	none (no result: V-ATPase pHluor, PG9 Ab binder)
O=C1CC(Sc2nnnn2-c2ccccc2)C(=O)N1c1cccc(Cl)c1 (stereo unspecified)	GC-B act 36
CCN1CCN(CCCNc2ncnc3nc[nH]c23)CC1	PG9 Ab binder 14
COc1cccc(-n2cc(CNCc3cn(C)nc3-c3ccccc3F)cn2)c1	V-ATPase pHluor 14
CC1CC(C)CN(C(=O)COc2ccc(-c3nnco3)cc2)C1 (stereo unspecified)	none
CC(=O)NC(Cc1ccc2c(c1)OCO2)C(=O)N1CCCN(C(C)=O)CC1 (stereo unspecified)	none (no result: V-ATPase pHluor, PG9 Ab binder)
Cc1cc(NC(=O)CSc2nc(C(C)C)nc3ccccc23)no1	none
COCCn1c(-c2ccc(-c3ccccc3Cl)o2)nc2c1c(=O)[nH]c(=O)n2CC(C)C	GC-B act 36
COc1cc(Cl)ccc1OCc1cc(C(=O)N[C@H]2CCCCNC2=O)no1	NPR1 activator 60
COc1cccc2c(NCc3ccccc3)nc(-n3c(N)nc4ccccc43)nc12	none (no result: V-ATPase pHluor, PG9 Ab binder)
COC(=O)C1CN(Cc2cn(Cc3ccccc3)nn2)CCS(=O)(=O)N1Cc1ccc(OC)cc1 (stereo unspecified)	none (no result: V-ATPase pHluor, PG9 Ab binder)
CC1=NOC(=O)/C1=C/c1ccc(O)c(Cl)c1	none
O=C(CCC(=O)c1cccs1)Nc1ccccc1F	V-ATPase pHluor 19
CCc1cc(=O)[nH]c(SCC(=O)Nc2cc(C)on2)n1	none
Cn1c(N)c(C(=O)COC(=O)c2cc(C3CC3)nc3ccccc23)c(=O)n(C)c1=O	GC-B act 36.2
Cc1cc(=O)oc2cc(OCC(=O)OCC(=O)Nc3ccc4ccccc4c3)ccc12	none
COCCCn1c(=O)c2ccccc2n(Cc2ccc(C)cc2)c1=O	none
